Compound activity (PubChem)
In the library only some 2% were active in any assay of this set; here they are far more common.
FAS-TE inh – FAS thioesterase domain inhibitors, primary screen, biochemical, fluorescence intensity, uHTS; 360,000 tested, 0.67% active; AID 602261, 2012; Fatty acid synthase (Homo sapiens), P49327; recombinant FAS-TE, OMFH fluorogenic substrate, fluorescence endpoint; inhibition, % at 15 µM;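 active means compounds whose normalised, plate-corrected inhibition of enzyme fluorescence in the single-dose primary screen is 50% or more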
NPR2 activator – human GC-B receptor activators, primary screen, HEK293 GC-B cells, cGMP TR-FRET, EC30 CNP; Atrial natriuretic peptide receptor 2 (Homo sapiens), P20594; 0% at EC30 CNP, 100% saturating CNP; activation, % at 10 µM; 370,000 tested, 0.11% active; AID 1920062, 2024;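 active means activation at 10 µM reaching about 35% in either raw or pattern-adjusted values, limit read from the data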
ADAM10 inh – human ADAM10 inhibitors, primary screen, biochemical, QFRET, HTS | recombinant ADAM10, EDANS/DABCYL FRET peptide cleavage, 3 h | inhibition, % at 7 µM | 370,000 tested, 0.62% active | AID 720582, 2013;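 active means inhibition above a per-campaign cutoff equal to the mean of compounds falling between control-based bounds plus 3 SD, cut at about 20% in these data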
NPR1 activator – GC-A stimulated cGMP production enhancers – HEK293 GC-A cells, cGMP TR-FRET, EC30 ANP, primary screen | Atrial natriuretic peptide receptor 1 (Homo sapiens), P16066 | 0% at EC30 ANP, 100% saturating ANP | activation, % at 10 µM | 370,000 tested, 0.14% active | AID 1671463, 2021; in the data active means activation above about 40%
Target sequence (P16066 whole entry, looked up): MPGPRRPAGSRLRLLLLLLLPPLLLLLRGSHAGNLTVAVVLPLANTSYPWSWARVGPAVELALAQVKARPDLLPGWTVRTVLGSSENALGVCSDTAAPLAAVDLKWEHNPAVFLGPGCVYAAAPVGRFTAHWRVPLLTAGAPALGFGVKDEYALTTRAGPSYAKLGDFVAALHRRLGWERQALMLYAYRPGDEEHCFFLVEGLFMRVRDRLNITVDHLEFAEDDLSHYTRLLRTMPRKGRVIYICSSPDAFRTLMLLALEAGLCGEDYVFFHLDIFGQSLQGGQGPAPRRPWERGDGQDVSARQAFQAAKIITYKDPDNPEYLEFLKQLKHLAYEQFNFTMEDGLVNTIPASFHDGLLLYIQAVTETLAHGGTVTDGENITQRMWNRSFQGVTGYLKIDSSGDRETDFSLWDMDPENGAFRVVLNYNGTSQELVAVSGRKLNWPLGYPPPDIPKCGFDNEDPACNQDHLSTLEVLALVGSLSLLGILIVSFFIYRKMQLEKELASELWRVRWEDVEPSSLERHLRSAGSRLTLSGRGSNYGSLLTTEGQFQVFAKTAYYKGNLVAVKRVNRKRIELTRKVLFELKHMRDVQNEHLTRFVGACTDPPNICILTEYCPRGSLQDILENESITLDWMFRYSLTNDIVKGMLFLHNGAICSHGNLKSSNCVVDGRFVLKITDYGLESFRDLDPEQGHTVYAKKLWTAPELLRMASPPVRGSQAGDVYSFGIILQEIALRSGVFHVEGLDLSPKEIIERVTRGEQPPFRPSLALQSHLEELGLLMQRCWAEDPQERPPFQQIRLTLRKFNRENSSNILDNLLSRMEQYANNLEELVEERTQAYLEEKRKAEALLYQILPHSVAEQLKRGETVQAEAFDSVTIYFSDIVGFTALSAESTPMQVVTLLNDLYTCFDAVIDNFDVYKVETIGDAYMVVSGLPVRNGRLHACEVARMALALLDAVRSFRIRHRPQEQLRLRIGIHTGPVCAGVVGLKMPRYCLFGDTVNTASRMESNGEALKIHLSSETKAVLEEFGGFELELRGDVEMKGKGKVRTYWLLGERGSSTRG
ADAM17 inh – ADAM17 inhibitors, primary screen, biochemical, QFRET. recombinant ADAM17, EDANS/DABCYL FRET peptide cleavage. Disintegrin and metalloproteinase domain-containing protein 17 (Homo sapiens), P78536. inhibition, % at 6.95 µM. 370,000 tested, 0.83% active;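 active means inhibition above the mean of compounds lying between control limits plus 3 SD, set per campaign, cut at about 8.5% in these data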
ADAM10 confirm – human ADAM10 inhibitors, confirmation, biochemical, QFRET, triplicate | shares compounds with ADAM10 inh | ADAM10 QFRET peptide cleavage, EDANS fluorescence | inhibition, % at 6.95 µM | 2,100 tested, 1% active;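 active means inhibition above about 20% chosen separately for each screening run, limit read from the data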
ADAM17 counter – ADAM17 inhibitors, counter-screen for ADAM10 exosite inhibitor project, biochemical, QFRET, high throughput | shares compounds with ADAM10 inh | ADAM17 QFRET peptide cleavage, EDANS fluorescence | AID 743214, 2013 | inhibition, % at 6.95 µM | 2,100 tested, 0.5% active;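 active means mean triplicate inhibition above the solvent-only control wells' mean plus 3 SD, cut at about 12% in these data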
Large screens that a line does not name were inactive (follow-up assays come after a bar, where shown); ! = repeats disagree.

CCOC(=O)c1ccc(N/C(=N\S(=O)(=O)c2ccccc2C)c2ccccc2)cc1	ADAM10 inh 21.3 | ADAM10 confirm inactive | ADAM17 counter inactive
CSc1nc(O)c(C(c2cccc([N+](=O)[O-])c2)c2c(O)nc(SC)[nH]c2=O)c(=O)[nH]1	ADAM10 inh 81.1 | ADAM10 confirm inactive | ADAM17 counter inactive
C[C@H]1COc2cc(N3CCCC3)ccc2S(=O)(=O)N1C	none (no result: FAS-TE inh)
COc1ccc(S[C@]2(C(=O)N3CCCC3)CC(=O)N(C(=O)CCc3ccccc3)[C@@H]2c2ccc(OC)cc2)cc1	none (no result: FAS-TE inh)
C=CCN1[C@@H](C)COc2cccc(F)c2S1(=O)=O	none (no result: FAS-TE inh)
COCCCn1cc(CN2CC=CS2(=O)=O)nn1	none (no result: FAS-TE inh)
CCOc1cc(C(=O)NCC(C)(C)CNC(=O)c2cc(OCC)c(OCC)c(OCC)c2)cc(OCC)c1OCC	ADAM10 inh 21 | ADAM10 confirm inactive | ADAM17 counter inactive
COc1ccc(-c2nn(-c3ccccc3)cc2/C=N/NC(=O)c2ccc(Br)o2)cc1	none
CCOc1ccc(NC(=O)C2C(c3ccccc3)C2(Cl)Cl)cc1 (centres undefined)	ADAM10 inh 20.3 | ADAM10 confirm inactive | ADAM17 counter inactive
COCCCN(C(=O)c1cc2c(s1)CCCCC2)c1c(N)n(Cc2ccccc2)c(=O)[nH]c1=O	ADAM10 inh 20.4 | ADAM10 confirm inactive | ADAM17 counter inactive
COC(=O)[C@]12C[C@H](CC(=O)NCc3cccs3)C(=O)N(CCC3=CCCCC3)C1=C[C@H](C(C)(C)C)O[C@@H]2C	none (no result: FAS-TE inh)
CCOC(=O)/C=C/C(=O)Nc1ccc(Oc2ccccc2)cc1	ADAM10 inh 21 | ADAM10 confirm inactive | ADAM17 counter inactive
COc1cccc(-c2nnc(SCC(=O)Nc3ccc(OCc4ccccc4)cc3)n2Cc2ccco2)c1	none (no result: FAS-TE inh)
COc1ccc(/C=N/Nc2cc(N3CCCC3)nc(N3CCCC3)n2)cc1	ADAM10 inh 64.7 | ADAM10 confirm inactive | ADAM17 counter inactive
CCn1cc(C(=O)NCc2ccco2)c(=O)c2cc(S(=O)(=O)N3CCc4ccccc4C3)ccc21	none
Cc1ccc(Cl)cc1N1CCN(C(=O)c2ccc(CS(=O)Cc3ccc(Cl)cc3)o2)CC1 (centres undefined)	ADAM10 inh 23.1 | ADAM10 confirm inactive | ADAM17 counter inactive
O=C(CSCc1ccccc1Cl)NN=C1CCCCCC1	ADAM10 inh 20 | ADAM10 confirm inactive | ADAM17 counter inactive
Cn1c(=O)c(C(=O)NNC(=O)c2ccccc2Br)c(O)c2ccccc21	ADAM10 inh 19.8 | ADAM10 confirm inactive | ADAM17 counter inactive
NC(=O)C(c1ccc(Cl)cc1)c1ccc(Sc2ccc(Cl)cc2)nn1 (centres undefined)	ADAM10 inh 23.2 | ADAM10 confirm inactive | ADAM17 counter inactive
CCCCOCCCNC(=O)C[C@H]1C[C@@]2(C(=O)OC)C(=C[C@H](C(C)(C)C)O[C@@H]2C)N(Cc2cccc3ccccc23)C1=O	ADAM10 inh 21.2 (no result: FAS-TE inh) | ADAM10 confirm inactive | ADAM17 counter inactive
O=C(Nc1cccc(C(=O)O)c1)/C(=C/c1ccc([N+](=O)[O-])cc1)NC(=O)c1ccccc1	none
CCCCCCCOc1ccc(C2(C)NC(=O)NC2=O)cc1 (centres undefined)	ADAM10 inh 21.0 | ADAM10 confirm inactive | ADAM17 counter inactive
O=C1N(Cc2ccccc2)c2ccccc2C12CCCc1oc(CCc3ccccc3)nc12 (centres undefined)	none (no result: FAS-TE inh)
CN(CCc1ccccc1)C(=O)c1cc(COc2cccc(C(F)(F)F)c2)on1	ADAM10 inh 21.2 | ADAM10 confirm inactive | ADAM17 counter inactive
Cc1ccc(NC(=S)Nc2ccc(F)cc2)c(C)c1	ADAM10 inh 20.8 | ADAM10 confirm inactive | ADAM17 counter inactive
CC1(C)C([N+](=O)[O-])C(c2ccc(O)cc2)NC(c2ccc(O)cc2)C1[N+](=O)[O-] (centres undefined)	none
COC(=O)C1CN(C2CCCC2)CCS(=O)(=O)N1Cc1cn(Cc2ccc(OC)cc2)nn1 (centres undefined)	none (no result: FAS-TE inh)
O=S1(=O)CC(N2CCCC2)CN1Cc1cn(Cc2ccc(C(F)(F)F)cc2)nn1 (centres undefined)	none (no result: FAS-TE inh)
COc1cccc(-c2nnc(SCC(=O)OC(C)C)n2-c2ccc(Cl)cc2)c1	none (no result: FAS-TE inh)
C[C@@H]1CN([C@H](C)CO)C(=O)c2cc(NC(=O)C3CCCCC3)ccc2O[C@@H]1CN(C)Cc1ccc(C(F)(F)F)cc1	none
Cn1cccc1Cc1nnc(SCC(=O)Nc2ccccc2)n1-c1ccc(F)cc1	ADAM10 inh 78.6 | ADAM10 confirm inactive | ADAM17 counter inactive
COCc1ccc(C(=O)Nc2cccc(S(=O)(=O)N(C)c3ccccc3)c2)cc1	none
COc1ccccc1NC(=O)CN(c1ccc(C23CC4CC(CC(C4)C2)C3)cc1)S(C)(=O)=O	ADAM10 inh 21.8 | ADAM10 confirm inactive | ADAM17 counter inactive
Cc1ccccc1C(=O)NC1CCN(CC(=O)Nc2ccccc2Cl)CC1	none
O=C(Nc1ccc(Cl)c(Cl)c1)c1ccc(Cn2cc(Cl)cn2)cc1	ADAM10 inh 29 | ADAM10 confirm inactive | ADAM17 counter inactive
C[C@H]1CCCN1c1ccc2c(c1)O[C@H]1CCN(C1)S2(=O)=O	none (no result: FAS-TE inh)
CN[C@H]1C[C@H]2c3[nH]c4c(-c5cccc(C)c5)cccc4c3CCN2C(=O)[C@H]1[C@H](C)O	none (no result: FAS-TE inh)
CC(=O)Oc1ccc2ccccc2c1C(NC(=O)Cc1ccccc1)c1ccc(Cl)cc1 (centres undefined)	ADAM10 inh 22 | ADAM10 confirm inactive | ADAM17 counter inactive
CN(C)c1ccc(NS(=O)(=O)c2ccc(-c3csnn3)cc2)cc1	ADAM10 inh 25.0 | ADAM10 confirm inactive | ADAM17 counter inactive
CCOc1ccccc1NC(=S)N1C2CCC1CC(NC(=O)NC13CC4CC(CC(C4)C1)C3)C2 (centres undefined)	ADAM10 inh 33.4 | ADAM10 confirm inactive | ADAM17 counter inactive
COc1ccc(S(=O)(=O)NC(C)C(=O)Nc2ccccc2F)cc1 (centres undefined)	none
CC(=O)[C@H]1CC[C@H]2[C@@H]3CCC4=CC(=O)CC[C@]4(C)[C@H]3CC[C@]12C	ADAM10 inh 21.0! | ADAM10 confirm inactive | ADAM17 counter inactive
